107 compounds from ChEMBL document CHEMBL1201862, “PubChem BioAssay data set” (2004) can be followed below.

Out of some 400,000 compounds screened, about 2,100 (0.53%) were called active. Another 14% or so got no clear call; they are omitted. How the calls were made is not given here. What follows is part of a selection rich in actives, with near analogues and random picks from the rest.

In this experiment the target is Ataxin-2 (Homo sapiens) (UniProt Q99700). The experiment in a line: qHTS for Inhibitors of ATXN expression. It is filed as functional. In general terms: In qHTS, concentration-response curves come from the screen itself.
Sequence of Ataxin-2 (Homo sapiens) (Q99700 whole entry): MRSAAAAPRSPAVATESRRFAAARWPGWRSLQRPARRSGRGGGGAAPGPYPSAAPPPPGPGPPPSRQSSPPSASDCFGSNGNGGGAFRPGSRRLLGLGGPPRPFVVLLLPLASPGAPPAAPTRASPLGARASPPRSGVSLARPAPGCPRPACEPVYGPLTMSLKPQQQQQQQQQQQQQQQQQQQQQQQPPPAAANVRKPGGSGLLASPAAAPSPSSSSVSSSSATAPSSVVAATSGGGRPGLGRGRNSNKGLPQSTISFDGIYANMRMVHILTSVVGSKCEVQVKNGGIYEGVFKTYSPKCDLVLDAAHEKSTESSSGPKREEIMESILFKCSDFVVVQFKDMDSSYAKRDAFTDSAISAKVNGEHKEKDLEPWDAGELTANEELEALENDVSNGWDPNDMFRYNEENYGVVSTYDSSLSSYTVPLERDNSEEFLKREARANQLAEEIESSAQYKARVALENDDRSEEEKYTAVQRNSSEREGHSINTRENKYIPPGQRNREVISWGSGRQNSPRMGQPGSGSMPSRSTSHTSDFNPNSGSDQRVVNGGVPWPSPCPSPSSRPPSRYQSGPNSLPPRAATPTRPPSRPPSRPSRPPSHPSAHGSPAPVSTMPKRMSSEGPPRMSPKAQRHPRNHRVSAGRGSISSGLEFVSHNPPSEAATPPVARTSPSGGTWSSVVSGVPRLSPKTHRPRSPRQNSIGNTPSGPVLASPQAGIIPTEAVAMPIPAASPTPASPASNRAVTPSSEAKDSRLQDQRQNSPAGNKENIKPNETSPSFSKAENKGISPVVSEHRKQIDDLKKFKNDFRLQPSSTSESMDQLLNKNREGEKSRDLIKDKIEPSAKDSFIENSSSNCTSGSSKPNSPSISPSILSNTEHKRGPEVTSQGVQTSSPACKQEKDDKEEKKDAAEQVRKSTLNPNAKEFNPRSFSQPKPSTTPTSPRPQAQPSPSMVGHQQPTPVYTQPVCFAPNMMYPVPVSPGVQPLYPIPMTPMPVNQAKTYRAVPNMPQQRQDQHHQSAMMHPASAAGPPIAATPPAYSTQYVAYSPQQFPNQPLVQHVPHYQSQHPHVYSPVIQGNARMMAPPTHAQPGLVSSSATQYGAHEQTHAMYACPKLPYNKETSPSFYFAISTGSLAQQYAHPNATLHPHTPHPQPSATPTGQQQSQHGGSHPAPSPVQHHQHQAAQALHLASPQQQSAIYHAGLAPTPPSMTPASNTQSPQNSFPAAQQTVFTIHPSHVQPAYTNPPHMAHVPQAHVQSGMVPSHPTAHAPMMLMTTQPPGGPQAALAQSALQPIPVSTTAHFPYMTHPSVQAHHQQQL
Take `COc1ccc(N2C(=O)/C(=C\Nn3cnnc3)c3ccccc3C2=O)cc1`: the Potency result is “inactive”.

On to `Cc1ccc(S(=O)(=O)NC23CC4CC(CC(C4)C2)C3)cc1`, for which the Potency entry is “inactive”.

With `COc1ccc2sc(-c3ccc(N(C)C)cc3)c(C#Cc3cncn3C)c2c1`, the Potency result was “inactive”.

`COc1ccc(CN2C(=O)c3cccnc3C2=O)cc1S(=O)(=O)NCc1ccc(C)o1`: the Potency entry is “inactive”. For `Cc1cc(=O)oc2cc(OC(=O)c3cncc(Br)c3)ccc12` the value was “inactive”; for `NS(=O)(=O)c1ccc(CCNS(=O)(=O)c2ccc(Cl)s2)cc1`, “inactive”; for `CCN(CC)CCN(C(=O)CCS(=O)(=O)c1ccccc1)c1nc2c(C)cc(C)cc2s1`, 44.7 µM (active). On to `NCCNc1ccc(C(=O)N2c3ccccc3Sc3ccccc32)cc1[N+](=O)[O-]`, for which the Potency was 14.1 µM (active). With `COc1ccc(C2CC(c3cccc(Cl)c3)=NN2c2ccc(S(N)(=O)=O)cc2)cc1` (configuration not stated), the Potency result is “inactive”. For `COc1ccc(NC(=O)c2ccc(NC(=O)CCS(=O)(=O)c3cccs3)cc2)cc1Cl` the value was 39.8 µM (active); for `CCC1CCCCN1CCCNC(=O)c1cc2c(Cl)nc3ccccc3c2s1` (configuration not stated), 31.6 µM (active); for `CCN1CCCC(OC(=O)c2cc(-c3ccc(C)cc3)nc3ccccc23)C1` (configuration not stated), “inactive”. With `CS(=O)(=O)Nc1nc2n(n1)C(c1ccccc1)C=C(c1ccc(Br)cc1)N2` (configuration not stated) the entry was “inactive”; with `COc1cccc(CNCCc2c[nH]c3ccccc23)c1OCc1ccccc1F`, 28.2 µM (active); with `O=C(/C=C/c1ccc([N+](=O)[O-])o1)NNC(=O)c1ccc(F)cc1`, 7.08 µM (active). With `COCc1cc(=O)oc2cc(NS(=O)(=O)c3ccc(C)cc3)ccc12` the entry was “inactive”; with `O=C1c2ccccc2C(=O)c2c(NCCCN(CCO)CCO)cccc21`, 26.7 µM (active); with `COc1ccc(C=Cc2ccc3ccccc3n2)c(OC)c1`, “inactive”.

As for `Cc1nn(-c2ccccc2)c(Cl)c1C(=O)N1CCN(c2ncnc3c2cnn3-c2ccccc2)CC1`, the Potency is 31.6 µM (active).

`CCOC(=O)C1=C(Cc2ccc(Cl)cc2)C(=O)c2ccccc2C1=O`: the Potency was 31.6 µM (active). With `COc1ccc2sc(-c3ccccc3OC)c(-c3ccc(OCCN(C)C)cc3)c2c1` the figure was 39.8 µM (active); with `N#CC1=C(N)Oc2cc(O)c(Cl)cc2C1c1cccnc1` (configuration not stated), “inactive”; with `N#Cc1ccc2sn(-c3ccccc3)c(=O)c2c1`, 22.4 µM (active). With `Cc1ccc2nc(-c3ccc(NS(=O)(=O)c4ccc(F)cc4)cc3)sc2c1` the entry was “inactive”; with `CCCCNc1c(-c2ccc(OC)c(SC3CCCCC3)c2)nc2cnccn12`, “inactive”. With `c1ccc2cc3c(NCCN4CCOCC4)ccnc3cc2c1` the entry was “inactive”; with `CCOC(=O)Cn1cc(/C=N/NC(=O)c2cc3ccccc3o2)c2ccccc21`, “inactive”; with `O=C(NNC(=O)NC1CCCCC1)NC1CCCCC1`, “inactive”.

As for `COc1ccc([C@@H](C)NC(=O)CCc2nnc(-c3cc(C)on3)o2)cc1`, the Potency entry was “inactive”.

For `CNc1cc(C)c(C#N)c2nc3ccccc3n12`, the Potency entry is “inactive”. With `CC1CC(=NNC(=O)C2COc3ccccc3O2)CC(C)(C)C1` (configuration not stated) the entry was “inactive”; with `Cc1cccc(-n2cc(CNCCc3nc(C)cc(C)n3)c(-c3cccc(F)c3)n2)c1`, 31.6 µM (active); with `CCc1c(C)c2cc(Cl)c(O)c(CN(C)C)c2oc1=O`, “inactive”. With `CN(C(=O)CSc1nnc(-c2cccs2)n1N)c1ccccc1` the entry was “inactive”; with `COc1ccc(/C=C/C(=O)Oc2ccc(/C=N/NC(=O)c3ccccc3)cc2)cc1OC`, 31.6 µM (active); with `COc1cccc(CN2CC(C(=O)N3CCSCC3)CCC2=O)c1` (configuration not stated), “inactive”. With `Cc1ccccc1N=C(S)NNC(=O)c1cccc(Br)c1` the entry was “inactive”; with `CC(C)n1c(=N)c(C(=O)NCCc2ccccc2)cc2c(=O)n3ccccc3nc21`, “inactive”.

Turning to `CCc1ccc(C(=O)c2cc3ccc(O)cc3oc2=O)cc1`, the Potency result is “inactive”. For `C=CCN1C=C/C(=C\C=C(C#N)C#N)c2ccccc21` the value was 6.7 µM (active); for `Cc1oc(-c2cccc(NC(=O)c3ccccn3)c2)nc1CNC(=O)C#Cc1ccccc1`, “inactive”; for `O=C(c1cc2c(=O)n3ccccc3nc2s1)N1CCN(Cc2ccc3c(c2)OCO3)CC1`, “inactive”. For `COc1ccc(CCNC(=O)CN(c2ccccc2)S(C)(=O)=O)cc1` the value was “inactive”; for `Clc1ccc(C2=NN(c3ccccc3)C(c3ccco3)C2)cc1` (configuration not stated), “inactive”. For `CCOC(=O)c1c(N)n(C2CC(C)(C)NC(C)(C)C2)c2nc3ccccc3nc12` the value was “inactive”.

As to `Cc1cccc(N2C(=O)/C(=C\Nc3cc(O)ccc3C)c3ccccc3C2=O)n1`, the Potency result was “inactive”.

As for `CC(=O)OC[C@H]1O[C@@H](Oc2cc3ccc(=O)oc3cc2OC(C)=O)[C@H](OC(C)=O)[C@@H](OC(C)=O)[C@@H]1OC(C)=O`, the Potency entry was “inactive”. For `COc1cccc(-c2ccc3c(N)c(C(=O)c4ccc(F)cc4)sc3n2)c1` the value was “inactive”; for `O=C(Cn1c2ccccc2c(=O)c2ccccc21)N/N=C/c1ccc(N2CCCC2)c([N+](=O)[O-])c1`, 39.8 µM (active); for `Cc1ccc(S(=O)(=O)Nc2nc3n(n2)C(c2ccc(F)cc2)C=C(c2ccccc2)N3)cc1` (configuration not stated), “inactive”. With `CCN1C(=O)c2cccc3c(S(=O)(=O)NCc4cccnc4)ccc1c23` the entry was “inactive”; with `COC(=O)Cn1nnnc1-c1nc2cc(C)c(C)cc2nc1O`, “inactive”; with `COc1ccc(-c2sc3cc(OC)ccc3c2-c2ccc(OCCN3CCCCC3)cc2)cc1`, 25.1 µM (active). With `O=C1C=CC(=O)N1c1ccc(N2CCCCC2)cc1` the figure was 39.8 µM (active); with `Cc1ccccc1Nc1cccc2nonc12`, “inactive”; with `COc1ccc(C(C)NCCC(c2ccc(OC(C)C)cc2)c2ccccc2OC)cc1` (configuration not stated), 39.8 µM (active).

For the compound `NC(=S)N/N=C1\CCOc2ccc(Cl)cc21`, the Potency was 22.4 µM (active). On to `CCOC(=O)C1C(=O)C=C(c2ccc(NS(C)(=O)=O)cc2)CC1c1ccco1` (configuration not stated), for which the Potency entry was “inactive”.

Consider `CCOC(=O)c1c(CSC(=N)N)n(C)c2cc(Br)c(OC(C)=O)cc12`, for which the Potency was 35.5 µM (active). For `CN1CCc2c(sc3c2C(=O)NC(c2ccccc2)N3)C1` (configuration not stated) the value was “inactive”. For the compound `COc1ccc(NC(=O)CSc2ccc3c4c(cccc24)C(=O)c2ccccc2-3)cc1`, the Potency was 22.4 µM (active). With `CCn1c2ccccc2c2nc3cc(C(=O)O)ccc3nc21` the entry was “inactive”. For `O=C(Nc1cccc(S(=O)(=O)N2CCCCC2)c1)c1ccc(OCC2CCCO2)cc1` (configuration not stated) the value was “inactive”. For `CCCCCCNC(=O)OC12CN(C(=O)OC(C)C)N(C(=O)OC(C)C)CC1(O)CN(S(=O)(=O)c1ccc(C)cc1)C2` (configuration not stated) the value was 25.1 µM (active); for `COc1ccc(C2=NN(c3ccccc3)C(c3cccs3)C2)cc1` (configuration not stated), “inactive”. Turning to `N#Cc1c(-c2ccccc2F)cc(C2CC2)nc1SCC(=O)c1cccs1`, the Potency entry is “inactive”. For `Cc1ccsc1CN(C)CC(=O)NCC(=O)Nc1ccc(F)cc1` the value was “inactive”.

On to `NC(Cc1ccc(Cl)cc1)c1csc(Nc2cc(Oc3ccccc3)ncn2)n1` (configuration not stated), for which the Potency was 35.5 µM (active). For `O=C(Nc1ccc[n+](-c2nc3ccccc3nc2[N-]S(=O)(=O)c2ccccc2)c1)c1ccc(Cl)cc1` the value was 11.2 µM (active); for `O=C(CC1N=C2c3ccccc3N=C(SCC(=O)Nc3cccc(C(F)(F)F)c3)N2C1=O)NCc1cccs1` (configuration not stated), 39.8 µM (active).

With `COc1ccc(CC(=O)NC2CCCc3ccccc32)cc1` (configuration not stated), the Potency result is “inactive”. With `CCOc1ccc(CN(C)CC(=O)Nc2cccc3ccccc23)cc1OC` the entry was “inactive”; with `COCCCNCCCCSc1ccc(Cl)cc1`, “inactive”; with `Brc1ccc(-c2nnc3sc(CNCc4ccc5c(c4)OCO5)cn23)cc1`, “inactive”. For `COc1ccc(C2=NN(C(=O)c3ccccc3)C(c3ccc(OC)c(OC)c3)C2)c(O)c1` (configuration not stated) the value was “inactive”; for `CC(=O)Nc1nc2n(n1)C(c1ccc(F)cc1)C=C(c1ccccc1)N2` (configuration not stated), “inactive”. As for `Cc1cc(C)c2sc(N(CCCN(C)C)C(=O)c3ccc(S(=O)(=O)N(C)C4CCCCC4)cc3)nc2c1`, the Potency is 35.5 µM (active). For `Cn1c(=O)c([N+](=O)[O-])c(-n2ccnc2)c2ccccc21` the value was 23.8 µM (active); for `O=C(c1cccc(F)c1)N1CCCC(C(=O)N2CCN(c3ccccc3)CC2)C1` (configuration not stated), “inactive”. For `CCCn1c(=O)c(C(=O)Nc2ncccc2O)c(O)c2ccccc21` the value was “inactive”; for `Cn1c(C(=O)NCc2ccccn2)cc2c(=O)n3ccccc3nc21`, “inactive”. For `Cc1nnc2ccc(-c3ccc(NC(=O)c4ccco4)cc3)nn12` the value was “inactive”; for `CCOC(=O)c1sc(-c2ccc(C(F)(F)F)cc2)nc1O`, “inactive”; for `c1ccc(COc2ncnc3c2ncn3CCCNCC(c2ccccc2)c2ccccc2)cc1`, 25.1 µM (active).

As for `CCOC(=O)C1CCCc2c1[nH]c1ccc(Cl)cc21` (configuration not stated), the Potency entry was “inactive”. With `Cc1ccc(-c2nn(-c3ccccc3)c3[nH]c(=O)c(CNCc4ccccc4)cc23)cc1` the figure was 39.8 µM (active); with `CC(=O)Nc1nn(C)c2nc3ccc(C)cc3cc12`, “inactive”; with `CCN(CC)c1cc(C)c2cc(NC(=O)c3cccc(OC)c3)ccc2n1`, 39.8 µM (active).

In the case of `O=C(NCc1cccc(F)c1)c1cccc2c1C(=O)c1ccc(N3CCC(Cc4ccccc4)CC3)cc1S2(=O)=O`, the Potency result is “inactive”. Consider `Nc1nnc(SCC(=O)NNC(=O)c2ccc([N+](=O)[O-])cc2)s1`, for which the Potency entry is “inactive”. For `COc1ccc(CNc2nc3ccccc3n2C)c(OC)c1` the value was “inactive”; for `CCCSc1nnc(NC(=O)c2sc3nc(-c4cccs4)ccc3c2N)s1`, “inactive”. For `CCCc1nc2c(=O)n(C)c(=O)nc-2n(C)n1` the value was 8.44 µM (active); for `Clc1ccc(/C=N/N2CCN(Cc3ccccc3)CC2)cc1`, “inactive”; for `C=CCn1c(=O)[nH]c2nc3cc(/N=C/N(C)C)c(C)cc3nc2c1=O`, “inactive”. `CCOc1ccccc1-n1c(N)c(C(=O)OC)c2nc3ccccc3nc21`: the Potency result was “inactive”.

With `Cc1cccn2c(=O)c3cc(C(=O)NCc4ccccc4)c(=N)n(CCOCCO)c3nc12`, the Potency entry is “inactive”. With `S=C(NNC(=S)NC1CC2C=CC1C2)NC1CC2C=CC1C2` (configuration not stated) the entry was “inactive”. With `Cc1ccc(-c2nc(CS(=O)(=O)CC(=O)NCc3ccc4c(c3)OCO4)c(C)o2)cc1` the entry was “inactive”; with `COc1ccc(C2CC(c3ccc(C(F)(F)F)cc3)=NN2c2ccc(S(N)(=O)=O)cc2)cc1` (configuration not stated), “inactive”. With `O=c1c2cc(NC(=S)N3CCC(N4CCCCC4)CC3)ccc2nc2n1CCCCC2`, the Potency result is “inactive”.

With `CCc1ccc(S(=O)(=O)ON2C(=O)c3ccccc3C2=O)cc1`, the Potency was 23.8 µM (active). Take `CC1(C)CC(=O)C2=C(C1)c1c(ccc3ccccc13)NC2c1ccc(C(=O)O)cc1` (configuration not stated): the Potency result is “inactive”. For `CCc1cc2c(CN3CCN(Cc4ccccc4)CC3)cc(=O)oc2cc1O` the value was “inactive”; for `Cc1ccc(-c2[nH]ncc2/C=N/n2c(COc3ccccc3C)nc3ccccc3c2=O)cc1`, 15.8 µM (active); for `CCC(C)N(CC(=O)Nc1cccc(C)c1C)C(=O)CCl` (configuration not stated), 7.52 µM (active).

Turning to `COc1ccc(-c2nnc(SCc3cc(=O)c4cc(C)cc(C)c4[nH]3)n2C)cc1`, the Potency is 17.8 µM (active).
